TTR transcr act – TTR transcription activators in neuroblastoma reporter cells, primary screen, cell-based, luminescence, SH-SY5Y, TTR promoter Gaussia luciferase | 100% = recombinant luciferase protein wells | activation, % at 16.7 µM | 92,000 tested, 1.3% active;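 active = activation above the mean of all tested compounds plus 3 SD, cut at about 9.5% in these data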;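 also: cells exposed to compounds for one day before reading; 0% = median of all test compound wells on the plate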
HuH7 TTR inh – TTR promoter reporter inhibitors in hepatoma cells, counter-screen for TTR transcription activator project, cell-based, luminescence, HuH7 hepatoma. shares compounds with TTR transcr act. inhibition, % at 16.7 µM. AID 1117279, 2014. 1,100 tested, 4% active. HuH7 TTR promoter-Gaussia luciferase reporter;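 active = average inhibition above the solvent-only control wells' mean plus 3 SD, cut at about 15% in these data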;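 also: 0% = cells with DMSO only and 100% = cells with inhibitor control FD; inhibitors lower well luminescence so higher value means more inhibition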
TTR act confirm – TTR transcription activators, retest, confirmation, cell-based, luminescence, SH-SY5Y, triplicate. activation, % at 16.7 µM. shares compounds with TTR transcr act. SHSY5Y TTR promoter Gaussia luciferase; 100% = purified Lucia enzyme wells, no cells. AID 1117280, 2014. 1,100 tested, under 10 active;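 active = mean activation above a set limit taken from the earlier primary screen, cut at about 11% in these data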;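 also: 0% = DMSO-treated cells and 100% = recombinant Lucia luciferase without cells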
The depositor's hits bear a star. Shown is part of a subset that was picked to be rich in hits.

SMILES	TTR transcr act	others
Cc1cc(-c2ccccc2)[nH]c(=O)c1C#N	0
C=CC[C@@H](CC(=O)N[C@H](CO)Cc1ccccc1)C(=O)N[C@@H](COC(=O)[C@@H](CC=C)Cc1ccc(F)cc1)Cc1ccccc1	4
Cc1cccc(OCCC(=O)Nc2nnc(C)s2)c1	17*	HuH7 TTR inh=-16;TTR act confirm=1
C=CCSC1=Nc2cc(OC)c(OC)cc2C2=NC(=O)CN12	31*	HuH7 TTR inh=14;TTR act confirm=-1
Cc1ccc(NC(=O)N(Cc2cccs2)Cc2cc3cc4c(cc3[nH]c2=O)OCO4)cc1	-2
C#CCOCCOCCOCCNc1nc(N2CCN(C(=O)[C@H](CCC(=O)O)n3cc([C@@H](N)CC(N)=O)nn3)CC2)nc(N2CCN(C(=O)[C@H](CCC(=O)O)n3cc([C@@H](N)CC(N)=O)nn3)CC2)n1	0
Cc1csc(NC(=O)CCNS(=O)(=O)c2ccc3c(c2)c(=O)n(C)c(=O)n3C)n1	4
C[C@H]1[C@@H](OC(=O)Nc2ccccc2C(F)(F)F)CC[C@@]23CCCN2C(=O)CCC[C@@H]13	4
CNc1ccc(/C=C(\C#N)C(=O)Nc2ccccn2)cc1[N+](=O)[O-]	23*	HuH7 TTR inh=-12;TTR act confirm=0
COC(=O)C(CCSC)NC(=O)C(NC(=O)C1CCC(C)CC1)C(C)C (stereo not drawn)	-2
CCCC1CCC2(CCCN2CCOC(=S)Nc2ccccc2)CC1 (stereo not drawn)	-3
COC(=O)c1ccc(CSc2nc3ccccc3s2)o1	-1
c1ccc2c(CSc3ncnc4nc[nH]c34)cccc2c1	1
CCC(CO)Nc1ccn2nc(-c3ccccc3)cc2n1 (stereo not drawn)	26*	HuH7 TTR inh=-2;TTR act confirm=0
CCOC(=O)[C@@H]1[C@H]2COc3ccc(Br)cc3[C@@H]2N2C(=O)N(c3ccc(F)cc3)C(=O)[C@@]12C	16*	HuH7 TTR inh=-34;TTR act confirm=0
O=C(Nc1nc2ncccn2c1-c1ccc(C(F)(F)F)cc1)c1ccc(F)cc1	7
CC1CCC(NC(=O)CSc2nncn2C)CC1 (stereo not drawn)	-1
C[C@H]1C(=O)N2[C@@H](C[C@]3(c4c[nH]c5ccccc45)c4ccccc4N(S(=O)(=O)c4ccccc4)[C@H]23)C(=O)N1C	-1
COc1cccc(OCc2cc(C(=O)N3CCCC3c3ccccn3)no2)c1 (stereo not drawn)	-1
O=C(c1ccc(Cl)c(S(=O)(=O)N2CCOCC2)c1)N1CCCC1	-1
Nc1nc(Nc2ccccc2)sc1C(=O)c1ccccc1	-3
O=C(CSc1cccc[n+]1[O-])Nc1cc2c(cc1Cl)C(=O)c1ccccc1C2=O	-2
CCOc1ccc(CCNC(=O)c2cc3sccc3n2Cc2ccccc2)cc1OCC	-1
Nc1cnccc1C(=O)O	10*	HuH7 TTR inh=-8;TTR act confirm=1
COc1ccc(NC(=O)CCCNS(=O)(=O)c2ccc3[nH]c(=O)oc3c2)cc1OC	0
SMILES	TTR transcr act	others
O=C(O)CCNS(=O)(=O)c1ccc2ccccc2c1	1
N#Cc1ccc(NC(=O)OC2CC3CC2[C@H]2CCCCN2C3)cc1 (stereo partly drawn)	1
COc1ccc(C(=O)N2CCN(C(=O)C3COc4ccccc4O3)CC2)cc1 (stereo not drawn)	0
Cn1cnc([N+](=O)[O-])c1Sc1nc(N)nc2c1ncn2C1OC(CO)C(O)C1O (stereo not drawn)	0
NS(=O)(=O)c1ccc(NC(NC(=O)c2cccnc2)C(Cl)(Cl)Cl)cc1 (stereo not drawn)	-2
Nc1nc2ncccc2cc1C(=O)C1=C(c2ccccc2)Cc2ccccc21	-2
CCCn1c(C(O)c2ccc(OC)cc2)nc2ccccc21 (stereo not drawn)	9.8*	HuH7 TTR inh=-17;TTR act confirm=0
O=C(CNC(=O)C1CCCCC1)NC1CCCCC1	2
CCOc1ccc2nc(SCc3cccc(C)c3)nc(C)c2c1	1
CCOC(=O)c1cc(/C(C)=N/OC(=O)c2ccc(Cl)cc2)on1	9.8*	HuH7 TTR inh=-8;TTR act confirm=-1
Oc1cccc(C(Nc2nccs2)c2ccc3cccnc3c2O)c1 (stereo not drawn)	-1
COC(=O)C[C@@H]1CC[C@@H]2[C@@H](COc3ccc(NC(=O)Nc4ccc(F)cc4)cc3C(=O)N2C)O1	-2
Oc1ccc(-c2nn[nH]n2)c2cccnc12	0
O=C(CN1CCN(CC(=O)Nc2ccc(Cl)cc2)CC1)Nc1ccc(F)cc1	11*	HuH7 TTR inh=-1;TTR act confirm=0
CCC1(CC)Cc2ccccc2-c2[nH]c(=S)[nH]c(=O)c21	1
Cc1ccc(/C=N/NC(=O)c2n[nH]c3c2CCCC3)cc1	-2
O=C(Cc1cc(=O)[nH][nH]1)N/N=C/c1ccccc1Cl	7
CCOC(=O)c1c(C)[nH]c(C)c1C(=O)COC(=O)c1c(OC)cccc1OC	-1
CCCCn1c(SCC(=O)N2CCc3ccccc32)nnc1-c1ccncc1	17*	HuH7 TTR inh=-10;TTR act confirm=-1
C=CCC[C@@H](Cc1ccc(F)cc1)C(=O)OC[C@@H](Cc1ccccc1)NC(=O)[C@H](CC=C)CC(=O)NCCO	-1
Cc1cccc(C)c1NC(=O)CN(C)C(=O)c1cc(S(=O)(=O)N(C)C)ccc1N1CCCC1	2
O=C(CSc1ncnc2nc[nH]c12)c1ccc([N+](=O)[O-])cc1	29*	HuH7 TTR inh=2;TTR act confirm=-1
C[C@H]1[C@@H](OC(=O)NCCc2c[nH]c3ccccc23)CC[C@@]23CCCN2C(=O)CCC[C@@H]13	-2
COc1ccc(OC)c(NC(=O)COc2cc(O)c3c(c2)OC(C)(C)CC3=O)c1	-2
CC/C(=N\NC(=O)Cc1ccc(Br)cc1)c1cccs1	42*	HuH7 TTR inh=-29;TTR act confirm=0
SMILES	TTR transcr act	others
CC1CCCCC1NC(=O)Cc1ccc(S(=O)(=O)N2CCOCC2)s1 (stereo not drawn)	1
COc1cccc(NC(=O)COC(=O)c2c(F)cccc2Cl)c1	-1
C[C@H]1[C@@H](OC(=O)Nc2ccc(C(F)(F)F)cc2)CC[C@@]23CCCN2C(=O)CCC[C@@H]13	0
Fc1ccc(Cn2ccc3ccc(-c4ccc5ccn(Cc6ccc(F)cc6)c5c4)cc32)cc1	8
O=C(Nc1ccccc1)N(CCCN1CCOCC1)Cc1cc2cc3c(cc2[nH]c1=O)OCCO3	-1
CCC(C)[C@H](NC(=O)[C@H](CC(C)C)NC(=O)OC(C)(C)C)C(=O)N[C@@H](Cc1ccccc1)C(=O)OC (stereo partly drawn)	0
CCn1c(COc2cccc(C)c2)nnc1SCC(=O)N1CCCC1	3
CCn1c(SCC(=O)NCc2ccccc2)nc2nc3c(cc2c1=O)CCCC3	-1
O=C(NCC(=O)N1CCN(c2ccccn2)CC1)c1ccc(Br)o1	0
CCC[C@H]1[C@@H](OC(=O)N2CCOCC2)CC[C@@]23CCCN2C(=O)CCC[C@@H]13	0
C[C@H](CO)N1C[C@H](C)[C@@H](CN(C)Cc2ccc(C(=O)O)cc2)Oc2c(NS(=O)(=O)c3ccc(F)cc3)cccc2C1=O	0
Cc1nc(SCC(=O)NC(C)(C)C)c2c(-c3cccs3)csc2n1	14*	HuH7 TTR inh=-16;TTR act confirm=0
O=C(Nc1ccn(CC(=O)N2CCN(c3ccccn3)CC2)c(=O)n1)OCc1ccccc1	0
O=C(Cc1cc(=O)[nH][nH]1)N/N=C/c1c(Cl)cccc1Cl	-1
